# Measured values reported in PubChem BioAssay (Tox21).
# Results filed as inconclusive are left out. Entries that show only a call come without a potency. Unmarked numbers belong to inactive results. Calls of active or inactive are those of the source. Unless noted, calls come from the whole dose curve; as a rule, active = well fitted curve in the direction sought with a large enough effect in the repeat runs; inconclusive = weak or mixed curves; inactive = no such curve, though single readings can be large; an effect the other way counts as inactive or inconclusive.
# Legend:
# [1] = qHTS assay to identify small molecule antagonists of the retinoid acid receptor (RAR) signaling pathway - cell viability counter screen (AID 1159551); note: nearly all actives have a fitted effect of over 35% in size
# Procedure, shortened: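 ATP-based viability, C3RL4 cells, 6 h at 37 C with 1 uM final retinol co-added after compound; luminescence read 30 min post CellTiter-Glo, RT.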
# [2] = qHTS assay to identify small molecule antagonists of the estrogen related receptor (ERR) signaling pathway from Tox21 library - cell viability counter screen (AID 1224834); note: nearly all actives have a fitted effect of over 30% in size
# Procedure, shortened: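 Compounds in DMSO were pinned onto ERR cells that had been incubated for 6 h, and the plates were held at 37 C for 17.5 h. CellTiter-Fluor reagent was then added and fluorescence was measured after 30 min.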
# [3] = molecular target: Luciferin 4-monooxygenase (Photinus pyralis) (UniProt P08659); experiment: qHTS assay to identify small molecule inhibitors of firefly luciferase (AID 1224835); note: series mostly up to about 120 µM; nearly all actives have a fitted effect of over 25% in size
# Procedure, shortened: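 Quantitative HTS format; KM concentrations of both substrates. Purified P. pyralis FLuc activity quantified from luminescence images.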
# [4] = qHTS assay to identify small molecule agonists of the constitutive androstane receptor (CAR) signaling pathway - cell viability counter screen (AID 1224836); note: series mostly up to about 92 µM; nearly all actives have a fitted effect of over 45% in size
# Procedure, shortened: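 Compound titrations (15 concentrations) went onto HepG2-CYP2B6-hCAR cells 4 h after seeding, alongside PK11195 at a final 0.75 uM; a 23 h, 37 C/5% CO2 incubation preceded CellTiter-Fluor viability measurement.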
# [5] = qHTS assay to identify small molecule antagonists of the constitutive androstane receptor (CAR) signaling pathway - cell viability counter screen (AID 1224837); note: series mostly up to about 92 µM; nearly all actives have a fitted effect of over 45% in size
# Procedure, shortened: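 Cells are seeded, rested 4 hr at 37 C/5% CO2, dosed with compound (15-point series) and 50 nM CITCO, incubated a further 23 hr, and then CellTiter-Fluor reagent is added before fluorescence is read. The line is HepG2 with stable hCAR and CYP2B6-2.2kb.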
# [6] = qHTS assay to identify small molecule antagonists of the estrogen related receptor signaling pathway with the pleiotropic PPARgamma coactivator (PGC) from Tox21 10K library - cell viability counter screen (AID 1224840; active = well fitted cell-killing curve with a large enough effect in the repeat runs, not every such curve was filed as active; note: nearly all actives have a fitted effect of over 40% in size)
# Procedure, shortened: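 Cell viability is measured by CellTiter-Fluor fluorescence in PGC/ERR cells that receive compounds after a 6-hour attachment period and are then incubated 17.5 hours at 37 C.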
# [7] = molecular target: Thyrotropin receptor (Homo sapiens) (UniProt P16473); experiment: qHTS assay to identify small molecule agonists of the thyroid stimulating hormone receptor (TSHR) signaling pathway (AID 1224843; calls by dose curve; note: nearly all actives have a fitted effect of over 45% in size; note: potency is the fitted concentration of half-maximal effect)
# Procedure, shortened: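 Using 15 concentrations per compound in triplicate, cAMP production was monitored in TSHR-HEK293 cells after 30 min compound incubation at RT; HTRF reagents followed, with fluorescence intensity recorded after 1 h.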
# [8] = qHTS assay to identify small molecule antagonists of the estrogen related receptor (ERR) signaling pathway - cell viability counter screen (AID 1224818);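 note: series mostly up to about 46 µM; viability measured after 17.5 h of compound exposure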
# Procedure, shortened: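 Quantitative high-throughput viability counter screen in ERR cells. Compounds (DMSO) incubated 17.5 h at 37 C; read-out was CellTiter-Fluor fluorescence.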
# [9] = qHTS assay to identify small molecule antagonists of the estrogen related receptor signaling pathway with the pleiotropic PPARgamma coactivator (PGC) cell viability counter screen (AID 1224822; note: series mostly up to about 46 µM)
# Procedure, shortened: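 Cytotoxicity in the PGC/ERR cell line is assessed with CellTiter-Fluor, read as fluorescence intensity 30 min after reagent addition, following 17.5 h compound treatment at 37 C.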
# [10] = molecular target: Nuclear receptor subfamily 1 group I member 3 (Homo sapiens) (UniProt Q14994); experiment: qHTS assay to identify small molecule antagonists of the constitutive androstane receptor (CAR) signaling pathway (AID 1224838);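 note: HepG2 cells stably expressing hCAR with CYP2B6 luciferase reporter stimulated by CITCO; nearly all actives have a fitted effect of over 40% in size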
# Procedure, shortened: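 Luminescence from a CYP2B6-2.2kb promoter reporter in hCAR-expressing HepG2 cells reflects CAR signaling. Cells received compounds at 15 concentrations and 50 nM CITCO (final), then incubated 24 h at 37 C/5% CO2.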
# [11] = molecular target: Nuclear receptor subfamily 1 group I member 3 (Homo sapiens) (UniProt Q14994); experiment: qHTS assay to identify small molecule agonists of the constitutive androstane receptor (CAR) signaling pathway (AID 1224839); note: nearly all actives have a fitted effect of over 15% in size; note: potency is the fitted concentration of half-maximal effect
# Procedure, shortened: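 In this screen, CAR-driven CYP2B6 promoter activity is measured by luminescence in HepG2-CYP2B6-hCAR cells after 24 h with test compounds and 0.75 uM PK11195 (final concentration).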
# [12] = qHTS assay to identify small molecule agonists of the estrogen related receptor signaling pathway with the pleiotropic PPARgamma coactivator (PGC) from Tox21 10K library (AID 1224842); note: nearly all actives have a fitted effect of over 15% in size
# Procedure, shortened: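 PGC/ERR reporter cells (NTP line) were seeded 2,000 per well, rested 6 h at 37 C/5% CO2, then pin-dosed with compounds in DMSO for 18 h at 37 C; luciferase read by One-Glo luminescence after 30 min at room temperature.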
# [13] = qHTS assay to identify small molecule antagonists of the retinoic acid receptor (RAR) signaling pathway (AID 1159552; note: nearly all actives have a fitted effect of over 50% in size)
# Procedure, shortened: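 Readout: luciferase luminescence, 30 min post-reagent at RT. Setup: C3RL4 RARE reporter cells, compounds plus retinol 1 uM final, 6 hr incubation at 37 C and 5% CO2.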
# [14] = qHTS assay to identify small molecule agonists of the retinoic acid receptor (RAR) signaling pathway (AID 1159553)
# Procedure, shortened: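 Quantitative high-throughput format: the Tox21 10K library was tested on C3RL4 RARE-luciferase cells for 6 hr at 37 C and 5% CO2, with luminescence measured after a 30 min room-temperature reagent step.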
# [15] = qHTS assay to identify small molecule antagonists of the estrogen related receptor signaling pathway with the pleiotropic PPARgamma coactivator (PGC) from Tox21 10K library (AID 1224841; call rule not given here; note: series mostly up to about 92 µM; actives are mostly falling curves and most rising ones were filed inactive; nearly all actives have a fitted effect of over 50% in size)
# Procedure, shortened: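 Cells stably carrying the PGC/ERR reporter, seeded at 2,000 per well, received pin-transferred compounds 6 h post-plating. Exposure lasted 18 h at 37 C. Signal: One-Glo luminescence.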
# [16] = qHTS assay to identify small molecule antagonists of the estrogen related receptor (ERR) signaling pathway (AID 1224819;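 note: luminescence from an ERR-driven luciferase reporter measured with One-Glo reagent; series mostly up to about 46 µM; nearly all actives have a fitted effect of over 50% in size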)
# Procedure, shortened: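 ERR reporter cell line (NTP) plated at 2,000 cells/well, settled 6 h at 37C/5% CO2, then exposed to LOPAC compounds for 18 h at 37C. One-Glo luciferase luminescence read after 30 min at room temperature.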
# [17] = qHTS assay to identify small molecule agonists of the estrogen related receptor (ERR) signaling pathway (AID 1224820)
# Procedure, shortened: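 Following a 6 h settling period, 2,000 ERR cells per well receive DMSO-dissolved compounds by pin tool and incubate 18 h at 37 C; agonist activity is scored from One-Glo luminescence read 30 min post-addition.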
# [18] = tested on: estrogen-related receptor alpha (ERRalpha) with PGC-1alpha coactivator, human; experiment: qHTS assay to identify small molecule antagonists of the estrogen related receptor signaling pathway with the pleiotropic PPARgamma coactivator (PGC) (AID 1224821; calls by dose curve;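 note: series mostly up to about 46 µM; lower luminescence signal means antagonism of PGC/ERR signalling; nearly all actives have a fitted effect of over 50% in size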)
# Procedure, shortened: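 Screening used NTP's PGC/ERR cells, dosed via pin tool with compound in DMSO alongside positive and negative controls. After 18 h at 37 C, One-Glo reagent sat 30 min at room temperature before luminescence detection.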
# [19] = qHTS assay to identify small molecule agonists of the estrogen related receptor signaling pathway with the pleiotropic PPARgamma coactivator (PGC) (AID 1224823)
# Procedure, shortened: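 In this quantitative high-throughput screen, an 18 h, 37 C treatment of PGC/ERR cells with compounds in DMSO preceded a One-Glo luminescence read taken after 30 min at room temperature.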
# Sequence of Thyrotropin receptor (Homo sapiens) (P16473 whole entry, looked up): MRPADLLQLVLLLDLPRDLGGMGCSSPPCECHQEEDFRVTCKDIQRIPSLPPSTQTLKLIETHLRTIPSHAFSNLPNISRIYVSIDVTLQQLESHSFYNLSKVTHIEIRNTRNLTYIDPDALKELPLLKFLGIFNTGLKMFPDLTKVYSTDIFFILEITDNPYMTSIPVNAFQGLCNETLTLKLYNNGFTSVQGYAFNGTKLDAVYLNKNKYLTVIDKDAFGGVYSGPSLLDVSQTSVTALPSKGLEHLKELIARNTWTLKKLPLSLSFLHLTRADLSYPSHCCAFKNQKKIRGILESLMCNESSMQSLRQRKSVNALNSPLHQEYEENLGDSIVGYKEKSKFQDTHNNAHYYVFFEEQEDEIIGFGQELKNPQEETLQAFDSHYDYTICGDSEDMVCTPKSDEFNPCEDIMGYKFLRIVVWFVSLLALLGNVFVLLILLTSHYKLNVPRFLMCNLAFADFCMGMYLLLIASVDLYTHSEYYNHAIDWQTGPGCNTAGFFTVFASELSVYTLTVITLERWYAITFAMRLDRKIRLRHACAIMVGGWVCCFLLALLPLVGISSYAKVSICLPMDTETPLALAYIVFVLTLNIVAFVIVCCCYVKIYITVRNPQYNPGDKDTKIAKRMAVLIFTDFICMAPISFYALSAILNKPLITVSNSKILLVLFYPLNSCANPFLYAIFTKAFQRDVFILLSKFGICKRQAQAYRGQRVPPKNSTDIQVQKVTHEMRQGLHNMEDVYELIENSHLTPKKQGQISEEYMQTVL
# Sequence of Nuclear receptor subfamily 1 group I member 3 (Homo sapiens) (Q14994 whole entry, looked up): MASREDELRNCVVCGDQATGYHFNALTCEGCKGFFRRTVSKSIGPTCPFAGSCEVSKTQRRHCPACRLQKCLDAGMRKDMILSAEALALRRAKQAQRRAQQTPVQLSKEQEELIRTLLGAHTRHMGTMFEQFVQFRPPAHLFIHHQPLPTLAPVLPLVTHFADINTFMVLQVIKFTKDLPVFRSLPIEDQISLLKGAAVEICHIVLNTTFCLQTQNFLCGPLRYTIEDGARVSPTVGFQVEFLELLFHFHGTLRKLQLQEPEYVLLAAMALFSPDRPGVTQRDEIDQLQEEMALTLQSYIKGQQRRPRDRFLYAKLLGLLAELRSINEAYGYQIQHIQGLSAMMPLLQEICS
# Sequence of Luciferin 4-monooxygenase (Photinus pyralis) (P08659 whole entry, looked up): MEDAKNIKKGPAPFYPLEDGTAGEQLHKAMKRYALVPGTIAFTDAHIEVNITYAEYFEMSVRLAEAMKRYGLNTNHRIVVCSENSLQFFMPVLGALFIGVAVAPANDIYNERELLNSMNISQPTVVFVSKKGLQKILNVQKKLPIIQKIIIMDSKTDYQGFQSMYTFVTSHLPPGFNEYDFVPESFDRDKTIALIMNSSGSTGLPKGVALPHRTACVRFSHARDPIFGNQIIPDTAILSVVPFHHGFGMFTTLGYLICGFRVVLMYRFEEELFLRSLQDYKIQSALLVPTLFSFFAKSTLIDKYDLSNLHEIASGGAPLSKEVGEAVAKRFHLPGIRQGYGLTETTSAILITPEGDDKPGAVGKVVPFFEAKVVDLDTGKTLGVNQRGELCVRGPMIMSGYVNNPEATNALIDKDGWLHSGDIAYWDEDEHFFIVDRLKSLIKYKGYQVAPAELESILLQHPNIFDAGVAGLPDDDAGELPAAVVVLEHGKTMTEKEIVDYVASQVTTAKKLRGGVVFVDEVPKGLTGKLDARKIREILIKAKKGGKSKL
smiles,measurement,setting,value
CC(=O)N[C@H]1[C@H]([C@H](O)[C@H](O)CO)OC(C(=O)O)=C[C@@H]1N=C(N)N,outcome,[1],inactive
same,Potency,[2],inactive
same,Potency,[3],inactive
same,outcome,[4],inactive
same,outcome,[5],inactive
same,outcome,[6],inactive
same,Potency,[7],inactive
CN1CC(=O)N/C1=N/C(=O)Nc1cccc(Cl)c1,outcome,[1],inactive
same,outcome,[8],inactive
same,outcome,[9],inactive
same,Potency,[2],inactive
same,outcome,[4],inactive
same,outcome,[5],inactive
same,Potency,[10],inactive
same,Potency,[11],33.5 µM (active)
same,outcome,[6],inactive
same,Potency,[7],inactive
CN1[C@@H]2CC[C@H]1CC(OC(=O)C(O)c1ccccc1)C2 (stereo partly drawn),outcome,[1],inactive
same,Potency,[2],inactive
same,Potency,[3],inactive
same,outcome,[4],inactive
same,outcome,[5],inactive
same,Potency,[11],inactive
same,outcome,[6],inactive
same,Potency,[12],inactive
same,Potency,[7],inactive
CCN1CCOCC1,outcome,[1],inactive
same,Potency,[13],inactive
same,Potency,[14],inactive
same,Potency,[2],inactive
same,outcome,[4],inactive
same,outcome,[5],inactive
same,Potency,[10],inactive
same,Potency,[11],inactive
same,outcome,[6],inactive
CC(CC=O)CC(C)(C)C (stereo not drawn),outcome,[1],inactive
same,Potency,[13],inactive
same,Potency,[2],inactive
same,Potency,[3],inactive
same,outcome,[4],inactive
same,outcome,[5],inactive
same,Potency,[10],inactive
same,Potency,[11],inactive
same,outcome,[6],inactive
CCCCCCCC1CCCC1=O (stereo not drawn),outcome,[1],inactive
same,Potency,[13],inactive
same,Potency,[2],inactive
same,Potency,[3],inactive
same,outcome,[4],inactive
same,outcome,[5],inactive
same,outcome,[6],inactive
CCCc1ncc(C[n+]2ccccc2C)c(N)n1,outcome,[1],inactive
same,Potency,[2],inactive
same,Potency,[3],inactive
same,outcome,[4],inactive
same,outcome,[5],inactive
same,outcome,[6],inactive
CC1(C)OC[C@@H](COC(=O)CCc2ccc(OC[C@@H](O)CNCCNC(=O)N3CCOCC3)cc2)O1,outcome,[1],inactive
same,Potency,[2],inactive
same,Potency,[3],inactive
same,outcome,[4],inactive
same,outcome,[5],inactive
same,Potency,[10],inactive
same,Potency,[11],inactive
same,outcome,[6],inactive
same,Potency,[15],inactive
same,Potency,[12],inactive
same,Potency,[7],inactive
CNCC(O)c1ccc(O)c(O)c1 (stereo not drawn),outcome,[1],inactive
same,Potency,[14],inactive
same,outcome,[8],inactive
same,outcome,[16],inactive
same,outcome,[17],inactive
same,outcome,[18],inactive
same,outcome,[9],inactive
same,outcome,[19],inactive
same,Potency,[2],inactive
same,Potency,[3],inactive
same,outcome,[4],inactive
same,outcome,[5],inactive
same,Potency,[10],inactive
same,Potency,[11],inactive
same,outcome,[6],inactive
same,Potency,[15],inactive
same,Potency,[7],2.98 µM (active)
Cc1coc2ccccc2c1=O,outcome,[1],inactive
same,Potency,[2],inactive
same,Potency,[3],inactive
same,outcome,[4],inactive
same,outcome,[5],inactive
same,outcome,[6],inactive
CC1(C)[C@@H]2CC[C@@]1(C)[C@H](O)C2,Potency,[2],inactive
same,outcome,[4],inactive
same,outcome,[5],inactive
same,outcome,[6],inactive
same,Potency,[7],inactive
CN(C)C(=O)Oc1cccc([N+](C)(C)C)c1,outcome,[1],inactive
same,Potency,[14],inactive
same,outcome,[8],inactive
same,outcome,[9],inactive
same,Potency,[2],inactive
same,Potency,[3],inactive
same,outcome,[4],inactive
same,outcome,[5],inactive
same,Potency,[10],inactive
same,Potency,[11],inactive
same,outcome,[6],inactive
same,Potency,[7],inactive
